# In PubChem BioAssay AID720485 (Milwaukee Institute for Drug Discovery, 2013):
# The other results are listed elsewhere or left out. Calls of active or inactive are those of the source.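 Rule for the calls: active = percent inhibition of 50% or more; inactive = the rest.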
# System: Hepatitis C virus NS3 helicase
# Experiment: HCV NS3 helicase inhibitors, retest, confirmation, biochemical, fluorescence polarization, ChemBridge library (AID 720485)
# Conditions: NS3h binding to Cy5-dT15 DNA, at 100 µM, hits give high values
smiles,measurement,value
CCOc1cc(C=C2C(=O)NC(=O)NC2=O)cc(Br)c1OCCOc1ccccc1C,inhibition,23.5% (inactive)
